PubChem BioAssay (EPA / NIEHS)
Results filed as inconclusive are left out. The source made the active and inactive calls. How the source made its calls, unless noted: active means hit-call score of the fitted dose curve at least 0.9, where 1 is the maximum; inactive means score below 0.9.

Columns and labels:
[1] = CCTE_Mundy_HCI_Cortical_Synap_Neur_Matur_NeuriteSpotCountPerNeuriteLength: CCTE's Synaptogenesis and Neurite Maturation Assay in rat cortical cells for Neurite Spot Count per Neurite Length, Mundy Lab (AID 2284210)
Outline: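 Rat primary cortical cultures, AraC added at DIV 5 to suppress glia; chemical exposure from DIV 7 to DIV 12. Fixed cells stained for MAP2 and synaptophysin plus Hoechst; synaptophysin puncta per neurite length quantified by high-content imaging, relative to DMSO.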

[2] = CCTE_Mundy_HCI_Cortical_NOG_NeuriteLength: CCTE's Neurite Outgrowth Assay in rat cortical cells for Neurite Length, Mundy Lab (AID 2284213)
Outline: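 Neurite length was read by high-content imaging of βIII-tubulin-labelled neurites in rat primary cortical cultures. Activity was fitted relative to DMSO.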

[3] = CCTE_Mundy_HCI_Cortical_Synap_Neur_Matur_NeuriteLength: CCTE's Synaptogenesis and Neurite Maturation Assay in rat cortical cells for Neurite Length, Mundy Lab (AID 2284214)
Outline: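 Rat primary cortical cultures, AraC added DIV 5, dosed DIV 7 through DIV 12 […]. Fixed, MAP2/synaptophysin immunostained with Hoechst; neurite length by high-content imaging, fitted in positive direction versus DMSO.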

[4] = CCTE_Mundy_HCI_Cortical_Synap_Neur_Matur_NeuriteSpotCountPerNeuron: CCTE's Synaptogenesis and Neurite Maturation Assay in rat cortical cells for Neurite Spot Count per Neuron Count, Mundy Lab (AID 2284215)
Outline: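 Rat primary cortical cells received AraC at DIV 5, then chemicals with a media change at DIV 7, and were fixed at DIV 12. Synaptophysin puncta on MAP2-stained neurites per neuron were counted by high-content imaging, fitted relative to DMSO.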

[5] = CCTE_Mundy_HCI_Cortical_Synap_Neur_Matur_SynapseCount: CCTE's Synaptogenesis and Neurite Maturation Assay in rat cortical cells for Synapse Count, Mundy Lab (AID 2284218)
Outline: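 Rat primary cortical cultures, AraC at DIV 5, chemical dosing DIV 7 to DIV 12 (288.33 h). Fixed cells stained for MAP2, synaptophysin and Hoechst; synapses per neuron counted by high-content imaging, loss of signal versus DMSO.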

[6] = CCTE_Mundy_HCI_Cortical_Synap_Neur_Matur_CellBodySpotCount: CCTE's Synaptogenesis and Neurite Maturation Assay in rat cortical cells for Cell Body Spot Count, Mundy Lab (AID 2284223)
Outline: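 Rat primary cortical cultures received AraC at DIV 5 to arrest glia, were dosed with chemical at DIV 7 with media change, and were fixed at DIV 12 (288.33 h). Synaptophysin puncta on MAP2-positive cell bodies per neuron were counted by high-content imaging versus DMSO.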

[7] = CCTE_Mundy_HCI_Cortical_NOG_NeuronCount: CCTE's Neurite Outgrowth Assay in rat cortical cells for Neuron Count, Mundy Lab (AID 2284236; active means hit-call score of the fitted dose curve at least 0.9, where 1 is the maximum;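 further: neurons counted by imaging betaIII-tubulin and Hoechst stained cortical cells; cells exposed to compound for about 48 hours before fixation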)
Outline: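 Read-out: neuron number by high-content imaging of betaIII-tubulin (Alexa Fluor-488) and Hoechst-labelled rat primary cortical cells.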

[8] = CCTE_Mundy_HCI_Cortical_Synap_Neur_Matur_NeuronCount: CCTE's Synaptogenesis and Neurite Maturation Assay in rat cortical cells for Neuron Count, Mundy Lab (AID 2284242; active means hit-call score of the fitted dose curve at least 0.9, where 1 is the maximum)
Outline: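 Rat primary cortical cells, AraC added at DIV 5, dosed with media change from DIV 7 to DIV 12. Fixed, Hoechst-stained and immunolabelled for MAP2 and synaptophysin; neuron number counted by high-content imaging, loss fitted versus DMSO.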

[9] = IUF_NPC2c_oligodendrocyte_migration_120hr: Leibniz Research Institute for Environmental Medicine (IUF) 120-hour Neural Progenitor Cell Migration Assay for Oligodendrocyte Migration (NPC2c) (AID 2284297);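 further: O4-positive oligodendrocyte migration distance divided by radial glia migration distance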
Outline: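 Human fetal cortex-derived neural progenitor spheres (0.3 mm) were plated on poly-D-lysine/laminin in N2 differentiation medium and exposed to 7 concentrations for 120 h, with half-medium renewal at day 3. Oligodendrocyte migration distance was normalized to radial glia migration, relative to DMSO.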

[10] = IUF_NPC2a_radial_glia_migration_120hr: Leibniz Research Institute for Environmental Medicine (IUF) 120-hour Neural Progenitor Cell Migration Assay for Radial Glia Migration (NPC2a) (AID 2284298)
Outline: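 Single 0.3 mm primary human fetal-cortex (GW 16-19) NPC spheres were plated on poly-D-lysine/laminin in N2 differentiation medium and exposed from day 0 for 120 h, half-medium refreshed day 3. Migration distance came from Hoechst nuclei-density imaging, relative to DMSO.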

[11] = IUF_NPC2a_radial_glia_migration_72hr: Leibniz Research Institute for Environmental Medicine (IUF) 72-hour Neural Progenitor Cell Migration Assay for Radial Glia Migration (NPC2a) (AID 2284299)
Outline: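 Human fetal neural progenitor spheres (0.3 mm) plated on poly-D-lysine/laminin in N2 differentiation medium and exposed from day 0 at 7 concentrations; radial glia migration distance from sphere edge measured at 72 h on brightfield images, mean of four directions, vs DMSO.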

[12] = IUF_NPC2b_neuronal_migration_120hr: Leibniz Research Institute for Environmental Medicine (IUF) 120-hour Neural Progenitor Cell Migration Assay for Neuron Migration (NPC2b) (AID 2284300)
Outline: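 Primary human fetal cortex neural progenitor spheres (0.3 mm) plated on poly-D-lysine/laminin in N2 differentiation medium, exposed 120 h with half-medium refresh at day 3. TUBB3-stained neuron distance from sphere core, normalized to radial glia migration, versus DMSO.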

[13] = IUF_NPC3_neuronal_differentiation_120hr: Leibniz Research Institute for Environmental Medicine (IUF) 120-hour Neuronal Differentiation Assay (NPC3) (AID 2284301)
Outline: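 Human fetal (GW 16-19) neural progenitor spheres (0.3 mm) plated on poly-D-lysine/laminin in N2 differentiation medium, exposed 120 h at 37C with half-medium renewal day 3; 7 concentrations. TUBB3+ cells as % of Hoechst nuclei, CNN-identified; DMSO baseline.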

[14] = IUF_NPC4_neurite_length_120hr: Leibniz Research Institute for Environmental Medicine (IUF) 120-hour Neuronal Morphology Assay for Neurite Length (NPC4) (AID 2284302)
Outline: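 Human fetal neural progenitor spheres (0.3 mm) plated on poly-D-lysine/laminin in N2 differentiation medium, exposed from day 0 for 120 h with half-medium refresh at day 3, 37C. Mean neurite length (um) of TUBB3-positive neurons from skeletonized immunostaining images; DMSO ≤0.1%.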

[15] = IUF_NPC5_oligodendrocyte_differentiation_120hr: Leibniz Research Institute for Environmental Medicine (IUF) 120-hour Oligodendrocyte Differentiation Assay (NPC5) (AID 2284304; active means hit-call score of the fitted dose curve at least 0.9, where 1 is the maximum;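 further: primary human fetal neural progenitor spheres plated to migrate and differentiate; share of O4-positive cells among Hoechst nuclei found by CNN image analysis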)
Outline: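 Primary human fetal (GW 16-19) neural progenitor spheres (0.3 mm) plated on poly-D-lysine/laminin in N2 differentiation medium, exposed from day 0 for 120 h with half-medium refresh at day 3; O4-positive cells as percent of Hoechst nuclei, CNN-identified, versus DMSO.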

[16] = IUF_NPC4_neurite_area_120hr: Leibniz Research Institute for Environmental Medicine (IUF) 120-hour Neuronal Morphology Assay for Neurite Area (NPC4) (AID 2284305; active means hit-call score of the fitted dose curve at least 0.9, where 1 is the maximum)
Outline: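 Human fetal neural progenitor spheres (0.3 mm) plated on poly-D-lysine/laminin in N2 differentiation medium, exposed 120 h (7 concentrations, DMSO ≤0.1%, half-medium refresh day 3). Fixed, TUBB3 immunostained; mean neurite area per neuron by Omnisphero skeletonization.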

[17] = IUF_NPC2-5_cytotoxicity_72hr: Cytotoxicity Assessment at 72 hours in the Leibniz Research Institute for Environmental Medicine (IUF) Neural Progenitor Cell Migration and Differentiation Assay for Cytotoxicity (NPC2-5) (AID 2284306; active means hit-call score of the fitted dose curve at least 0.9, where 1 is the maximum;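 further: LDH release into supernatant measured by resorufin fluorescence marking membrane damage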)
Outline: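 Human fetal primary neural progenitor spheres (0.3 mm) plated on poly-D-lysine/laminin in N2 differentiation medium, exposed from day 0 at 37C. LDH-dependent resazurin-to-resorufin fluorescence in supernatant at 72 h; 7 concentrations, DMSO at most 0.1%.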

[18] = IUF_NPC2-5_cytotoxicity_120hr: Cytotoxicity Assessment at 120 hours in the Leibniz Research Institute for Environmental Medicine (IUF) Neural Progenitor Cell Migration and Differentiation Assay (NPC2-5) (AID 2284307; active means hit-call score of the fitted dose curve at least 0.9, where 1 is the maximum;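 further: LDH released into supernatant as membrane damage marker via resorufin fluorescence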)
Outline: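 Human fetal neural progenitor spheres (0.3 mm, GW 16-19 cortex) were plated on poly-D-lysine/laminin in N2 differentiation medium and exposed for 120 h, with half-medium refresh at day 3. LDH release into supernatant was read by resorufin fluorescence.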

[19] = IUF_NPC2-5_cell_number_120hr: Cell Number Assessment at 120 hours in the Leibniz Research Institute for Environmental Medicine (IUF) Neural Progenitor Cell Migration and Differentiation Assay (NPC2-5) (AID 2284308);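 further: count of Hoechst-stained nuclei in migration zone around plated human neural progenitor spheres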
Outline: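 Primary human fetal neural progenitor spheres (GW 16-19, 0.3 mm) plated on poly-D-lysine/laminin in N2 differentiation medium, exposed from day 0 for 120 h with half-medium refresh at day 3; Hoechst-positive nuclei counted in migration area versus DMSO control.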

[20] = IUF_NPC1_cytotoxicity_72hr: Cytotoxicity Assessment at 72 hours in the Leibniz Research Institute for Environmental Medicine (IUF) Neural Progenitor Cell Proliferation Assay (NPC1) (AID 2284332; active means hit-call score of the fitted dose curve at least 0.9, where 1 is the maximum;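 further: rising LDH signal means more cytotoxicity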)
Outline: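 Human fetal neural progenitor spheres (0.3 mm) in EGF/FGF proliferation medium, 37C, exposed 72 h without renewal. LDH release in supernatant read by resorufin fluorescence; gain of signal scored relative to dynamic range.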

Measured: AC50

CN(C)CCCn1cc(C2=C(c3c[nH]c4ccccc34)C(=O)NC2=O)c2ccccc21
inactive: [1] | [2] | [3] | [4] | [5] | [6] | [7] | [8] | [20]
active: [9] 18.6 µM | [10] 5.37 µM | [11] 11.3 µM | [12] 16.3 µM | [13] 16.2 µM | [14] 4.06 µM | [15] 0.746 µM | [16] 7.2 µM | [17] 13.9 µM | [18] 8.39 µM | [19] 2.31 µM
